Compounds without any hit were thinned out: in the full panel of roughly 83,000, 20% have a hit.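 In brief: 96-well plates, 48 h treatment, single concentration, percent growth endpoint.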 Unmarked numbers belong to inactive results. Activity calls are given as the source filed them. Rule for the calls: active = growth percent below 10; inactive = the rest.

Our source for the growth values is PubChem BioAssay (NCI).

What all share (test): NCI-60 one-dose screen, 48 h (100 = growth as untreated, 0 = no growth, -100 = all killed)
Conditions in all cases: 10 µM unless noted

The subject of assay [1] is NCI-H23 lung.
Assay [2] relates to NCI-H226 lung.
Assay [3] concerns NCI-H322M lung.
For assay [4], the system named is HOP-62 NSCLC.
The test system of assay [5] is NCI-H460 lung.
Assay [6] has as its system HOP-92 NSCLC.
Assay [7] relates to NCI-H522 lung.
In assay [8] the test system is A549/ATCC NSCLC.
In assay [9] the test system is 786-0 renal.
The test system of assay [10] is COLO 205 colon.

With `CCCC(C(=O)OCC)C(C)OC(=O)OCC` (stereo not given), the growth in assay [1] was 100%; in assay [2], 101%; in [3], 100%; in assay [4], 93.3%; in assay [5], 113%; in assay [6], 90.2%. In addition, the growth is 86.1% in [7], 104% in [8], 99.5% in assay [9] and 103% in [10].

Take `COc1cc(C2C=C(C)N=C3SC=C(C)N32)cc(OC)c1OC` (stereo not given): the growth in assay [1] is -27.7% (active); in assay [2], 2.75% (active); in [3], 13.6%; in assay [4] it was -62.1% (active); in assay [5] it was -39% (active); in [6], -32.4% (active). Moreover, the growth is -87.1% (active) in assay [7], -19.2% (active) in assay [8], -69% (active) in assay [9] and -75.9% (active) in [10].

In the case of `COc1cc(C(=O)N2CCN(C(=O)c3ccco3)CC2)c(N)cc1OCc1ccccc1`, the growth was 111% in [1]; 88.4% in [2]; 91.3% in assay [3]; 94.6% in assay [4]; 113% in assay [5]; 61% in [6]. The growth was 84.4% in assay [7], 93.3% in assay [8], 95.6% in assay [9] and 125% in assay [10].

As for `O=S(=O)(c1ccccc1)n1ccc(-c2ccc3c(c2)CCO3)n1`, the growth in assay [1] is 78.4%; in assay [2] it was 64.6%; in [3], 91.4%; in assay [4], 98.8%; in [5], 87.3%; in assay [6], 41.8%. Further, the growth was 61.7% in [7], 78.8% in [8], 90.3% in [9] and 96.9% in assay [10].

Consider `CC(Br)C(O)c1cc2c(cc1Br)OCO2` (stereo not given), for which the growth was 100% in assay [1]; 106% in [2]; 111% in assay [3]; 102% in assay [4]; 112% in assay [5]; 104% in assay [6]. In addition, the growth in [7] was 99.9%; in assay [8] it was 103%; in assay [9] it was 100%; in assay [10], 120%.

With `COc1ccc(-c2nc3sccn3c2-c2ccnc(NCCCNS(=O)(=O)c3ccc4ccccc4c3)n2)cc1`, the growth in assay [1] is 64.3%; in assay [2], 62%; in [3] it was 93.1%; in [4], 134%; in [5], 75.9%; in assay [6] it was 104%. Also, the growth in assay [7] was 62.4%; in assay [8], 76.1%; in assay [9], 67.6%; in assay [10], 57.6%.

Turning to `COc1cc(C(=O)CCCl)ccc1O`, the growth was 91.8% in assay [1]; 88.9% in assay [2]; 106% in assay [3]; 112% in assay [4]; 106% in assay [5]; 95.6% in assay [6]. In addition, the growth in [7] is -24.2% (active); in [8], 102%; in assay [9], 106%; in assay [10] it was 109%.

With `CCCCNc1nnc(-c2cc(-c3cc4ccccc4o3)nn2-c2ccccc2)o1`, the growth in assay [1] is 96.7%; in [2], 86.2%; in [3], 87.4%; in [4] it was 110%; in assay [5] it was 98.7%; in assay [6], 46.4%. Moreover, the growth in assay [7] is 80%; in assay [8], 82%; in [9], 93%; in assay [10], 105%.

For `COc1cc(-c2n[nH]nc2-c2ccc3c(c2)OCCO3)cc(OC)c1OC`, the growth is 22.8% in assay [1]; 75.7% in assay [2]; 51.4% in assay [3]; 8.87% (active) in assay [4]; 2.69% (active) in [5]; 24.3% in assay [6]. For the same molecule, the growth in [7] is -44.5% (active); in [8] it was 16.5%; in assay [9], 20.9%; in assay [10], -85.7% (active).

Regarding `CCNc1nc(N2CC(=O)Nc3cc(OC)ccc32)c2ccccc2n1`, the growth in assay [1] is 3.23% (active); in assay [2], 50.3%; in assay [3], 36.6%; in assay [4], 25.5%; in [5], -5.18% (active); in assay [6] it was -2.59% (active). In addition, the growth is -8.1% (active) in assay [7], 20.4% in assay [8], 12% in assay [9] and -48.4% (active) in assay [10].

`CN(C)c1ccc(-c2ccc(-c3ccc(C(=N)N)cn3)o2)cc1`: the growth was 20.9% in [1]; 21.3% in [2]; -0.109% (active) in assay [3]; -69.8% (active) in [4]; -86.8% (active) in assay [5]; -61.2% (active) in assay [6]. For the same molecule, the growth in [7] is -72.9% (active); in assay [8] it was -48.7% (active); in assay [9] it was -66.6% (active); in [10], -93.7% (active).

Consider `COc1ccc(NC(=O)/N=c2\oc3c(OC)cccc3cc2-c2cc3ccccc3[nH]2)cc1`, for which the growth in assay [1] was 53.2%; in assay [2] it was 67.7%; in [3] it was 74%; in [4], 22.6%; in assay [5] it was 49.4%; in [6] it was -9.99% (active). Further, the growth in assay [7] was 76.3%; in assay [8] it was 55.7%; in assay [9], 10.7%; in assay [10], 97.8%.

With `COc1cc(NS(C)(=O)=O)ccc1Nc1c2ccc([N+](=O)[O-])cc2nc2c(C)cccc12`, the growth was -0.0901% (active) in assay [1]; -23.6% (active) in assay [2]; 39.6% in assay [3]; -2.67% (active) in [4]; -25.4% (active) in assay [5]; -23.8% (active) in assay [6]. Moreover, the growth in assay [7] is -25.8% (active); in assay [8], -35.8% (active); in assay [9] it was -3.37% (active); in assay [10], 25.3%.

As to `CCN(CC)P(=O)(N(CC)CC)N(CCCSC/C=C(\C)CC/C=C(\C)CCC=C(C)C)CCCN1CCN(C)CC1`, the growth is 110% in assay [1]; 96.9% in assay [2]; 108% in assay [3]; 106% in assay [4]; 101% in [5]; 82.4% in [6]. Further, the growth in [7] was 91.6%; in assay [8], 87.6%; in assay [9], 101%; in assay [10], 105%.

On to `COC(=O)c1ccc2nc(-c3cc4ccccc4n3C)n(CCCCOc3cc4c(cc3OC)C(=O)N3CCC[C@H]3C=N4)c2c1`, for which the growth in [1] was 7.22% (active); in assay [2], -31.8% (active); in assay [3] it was -38.1% (active); in assay [4], 15.6%; in assay [5], -25.9% (active); in assay [6] it was -28.5% (active). Moreover, the growth in assay [7] was -28.1% (active); in assay [8] it was -11.8% (active); in [9], 8.78% (active); in assay [10], -39.4% (active).

With `COc1ccc2c(c1)NC(=O)CN2c1nc(NC2CC2)nc2ccccc12`, the growth in assay [1] was 12.4%; in assay [2], 65.7%; in [3], 40.7%; in assay [4], 31.7%; in assay [5], 2.27% (active); in assay [6], 3.22% (active). Moreover, the growth was -11.9% (active) in [7], 20.8% in assay [8], 19.6% in [9] and -18.9% (active) in assay [10].

Regarding `CC(CCc1ccccc1)NC(=O)c1n[nH]c(=O)c2ccccc12` (stereo not given), the growth is 116% in assay [1]; 103% in [2]; 89.7% in [3]; 92.1% in [4]; 110% in assay [5]; 61.2% in [6]. The growth in assay [7] was 82.4%; in [8], 95.8%; in assay [9] it was 107%; in assay [10] it was 115%.

On to `CCCCCCCCCCCCCCCCC(Br)C(=O)O` (stereo not given), for which the growth in [1] was 110%; in assay [2], 95.5%; in assay [3] it was 115%; in assay [4] it was 92.4%; in [5] it was 108%; in assay [6] it was 120%. In addition, the growth is 80.4% in assay [7], 103% in assay [8], 111% in assay [9] and 119% in assay [10].

Turning to `C=C1C(=O)O[C@H]2[C@H]1CC/C(Cn1cc(-c3ccccc3C(F)(F)F)nn1)=C\CC[C@@]1(C)O[C@@H]21`, the growth was 7.85% (active) in assay [1]; -45.6% (active) in assay [2]; 81.6% in assay [3]; 37.3% in assay [4]; 49.1% in assay [5]; -70.4% (active) in assay [6]. Also, the growth in assay [7] is -82.5% (active); in assay [8], 42.9%; in assay [9] it was -81.2% (active); in [10], -78.8% (active).

Take `COc1cc(C2C=C(C)N=C3SC(C)=NN32)cc(OC)c1OC` (stereo not given): the growth in [1] was 94.8%; in assay [2], 107%; in [3], 116%; in assay [4] it was 95.9%; in assay [5], 114%; in assay [6], 90.9%. The growth in [7] was 89.8%; in assay [8] it was 103%; in assay [9], 105%; in [10] it was 96.3%.

In the case of `Nc1c(C(=O)Nc2cccc(C(F)(F)F)c2)sc2nc3c(cc12)C(O)CCC3` (stereo not given), the growth in assay [1] was 39.5%; in assay [2], 56.3%; in assay [3], 27.2%; in [4] it was 40.7%; in assay [5], 14.5%; in [6], 67.2%. The growth was 19.3% in assay [7], 24.7% in assay [8], 47.4% in assay [9] and 9.16% (active) in assay [10].

For `CC/C=C\C[C@H](O)C/C=C1/C(=O)C(Cl)=C[C@@H]1C/C=C\CCCC(=O)O`, the growth in [1] was 70.2%; in assay [2], 89.6%; in [3] it was 94.5%; in [4] it was 96.8%; in assay [5], 97.7%; in assay [6] it was 98.3%. Also, the growth in assay [7] was -68.1% (active); in assay [8] it was 100%; in assay [9], 75.2%; in assay [10], 47.6%.

As to `Cc1oc2nc[nH]c(=O)c2c1C(=O)/C=C/c1ccc(Cl)cc1Cl`, the growth in [1] is 90%; in assay [2] it was 107%; in [3] it was 92.4%; in assay [4] it was 92.6%; in [5], 93.4%; in assay [6], 95.5%. The growth in assay [7] is 39.1%; in assay [8], 78.7%; in [9], 83.8%; in [10] it was 107%.

For the molecule `N#Cc1ncc(-c2ccc(F)c(F)c2F)c(NC2CCCCCC2)n1`, the growth in assay [1] was 88.1%; in assay [2], 93.8%; in assay [3], 85.7%; in [4] it was 82.3%; in assay [5], 98.9%; in assay [6], 65.1%. Moreover, the growth in assay [7] was 72%; in assay [8] it was 89.3%; in assay [9], 87.1%; in [10], 99.8%.

On to `COc1ccc(C(=O)c2cc(OC)c(OC)c(OC)c2)cc1/C=C/C(=O)c1ccc2c(c1)OCO2`, for which the growth was -3.44% (active) in [1]; 0.564% (active) in assay [2]; 52.9% in assay [3]; 69.8% in assay [4]; 14.6% in [5]; 64% in assay [6]. Besides, the growth is -43% (active) in assay [7], 53.5% in assay [8], 29.6% in assay [9] and 27.9% in assay [10].

`C/C(=C\c1csc(C)n1)[C@@H]1C[C@@H]2O[C@]2(C)CCC[C@H](C)[C@H](O)[C@@H](C)C(=O)C(C)(C)[C@@H](O)CC(=O)N1`: the growth in assay [1] was -70% (active); in assay [2] it was -60.3% (active); in [3] it was -83.3% (active); in assay [4] it was -69.5% (active); in assay [5], -85.5% (active); in assay [6] it was -47.2% (active). Moreover, the growth in assay [7] was -81.4% (active); in assay [8], -79.8% (active); in assay [9], -22.5% (active); in [10] it was -62.5% (active).

`C=CCOc1ccc(/C(O)=C2\C(=O)C(=O)N(c3nccs3)C2c2ccccc2F)cc1` (stereo not given): the growth is 119% in [1]; 102% in assay [2]; 80% in assay [3]; 92.3% in assay [4]; 94.4% in assay [5]; 106% in [6]. Also, the growth in assay [7] is 100%; in [8], 95.4%; in [9], 95.5%; in assay [10] it was 104%.
